# Test results as given in ChEMBL document CHEMBL1157539, “Thousands of chemical starting points for antimalarial lead identification” (Nature, 2010).
# Where “and” joins values, the source holds several entries; their conditions need not be identical. Identical values can stand only once.
# How the values were obtained:
# Format in all cases: functional
# Plasmodium falciparum [1] = experiment: GSK_TCMDC: Inhibition of Plasmodium falciparum 3D7 in whole red blood cells, using parasite LDH activity as an index of growth. Test compounds present at 2uM
# Plasmodium falciparum [2] = experiment: GSK_TCMDC: Inhibition of Plasmodium falciparum Dd2 in whole red blood cells, using parasite LDH activity as an index of growth. Test compounds present at 2uM
# HepG2 = experiment: GSK_TCMDC: Percent inhibition of human HepG2 cell line. Test compounds present at 10uM.
SMILES,Inhibition (Plasmodium falciparum [1]),Inhibition (Plasmodium falciparum [2]),Inhibition (HepG2)
CN(C)c1cccc(NC(=O)N[C@H]2N=C(c3ccccc3)c3ccccc3N(CC(=O)N3CCCC3)C2=O)c1,98%,98%,0%
O=C(NC1CCC(CN2CCC(c3c[nH]c4ccccc34)CC2)CC1)c1csc(-c2cccc(Cl)c2Cl)n1 (centres undefined),99%,41%,34%
Oc1cc2c(cc1CN1CCN(Cc3ccccc3)CC1)CCC2,98%,92%,1%
Br.CC[C@H]1CN2CC[C@H]1C[C@H]2[C@H](O)c1ccnc2ccc(OC)cc12,100%,62%,0%
CN(C)CCCn1cc(C(=O)OC2CC3CCC(C2)N3C)c2cc(-c3ccccc3)ccc21.Cl (centres undefined),97%,96%,97%
CC(Cc1ccc(OCc2ccc(CCN(C)C)cc2)cc1)NCCc1cccc(Cl)c1 (centres undefined),100%,78%,42%
C=CC12CCN(CC1)C(C(O)c1ccnc3ccc(OC)cc13)C2 (centres undefined),–,72%,0%
Cc1ccc(CC(C)NCC(O)c2cccc(C(F)(F)F)c2)cc1.Cl (centres undefined),99%,97%,6%
O=C(/C=C/c1ccc(O)cc1)NC1CCC(CN2CCC(c3c[nH]c4ccccc34)CC2)CC1 (centres undefined),99%,51%,21%
O=C(/C=C/c1ccc(Cl)c(Cl)c1)NC1CCC(CN2CCC(c3c[nH]c4ccc(O)cc34)CC2)CC1 (centres undefined),100%,100% and 99%,35% and 38%
O=C(/C=C/c1ccc(Cl)c(Cl)c1)N(Cc1ccccc1)C1CCC(CN2CCC(c3c[nH]c4ccccc34)CC2)CC1 (centres undefined),100%,59%,37%
COC(=O)/C=C/c1ccc(CC(C)NCC(O)c2cccc(Br)c2)cc1 (centres undefined),97%,93%,2%
O=C(O)C(F)(F)F.OC1(CNCc2ccccc2)CCN(CCc2c[nH]c3ccc(F)cc23)CC1,100%,4%,39%
CC(=O)Nc1ccc(OCCN(CC(F)(F)F)c2ccc(C#N)cc2C(F)(F)F)cc1,81%,83%,0%
OC(CNC1CCCCC1)c1ccc(Cl)c(Cl)c1 (centres undefined),99%,96%,17%
O=C(C=Cc1cccc(Cl)c1Cl)NC1CCC(CN2CCC(c3c[nH]c4ccccc34)CC2)CC1 (centres undefined),83% and 100%,–,40% and 33%

SMILES,Inhibition (Plasmodium falciparum [1]),Inhibition (Plasmodium falciparum [2]),Inhibition (HepG2)
Oc1ccccc1CN1CCC(CCOC(c2ccccc2)c2ccc(Cl)cc2)CC1 (centres undefined),97%,99%,19%
O=C(NC1CCC(CN2CCC(c3c[nH]c4ccccc34)CC2)CC1)C1(O)c2ccccc2-c2ccccc21 (centres undefined),85%,46%,22%
CSc1ccc(C[C@@H](C)NC[C@H](O)c2cccc(Cl)c2)cc1.Cl,97%,96%,8%
O=C(NC1CCN(CC2(c3ccc(Cl)cc3)CCC2)CC1)c1cc[nH]n1,96%,43%,0%
CC1CN=C(Nc2ncc(Cl)cc2Cl)N1.Cl (centres undefined),99%,3%,2%
O=C(Nc1ccccc1C(F)(F)F)NC1CCC(CN2CCC(c3c[nH]c4ccccc34)CC2)CC1 (centres undefined),96% and 86%,–,46% and 34%
COC(=O)c1ccc(CC(C)NCC(O)c2cc(Cl)c(N)c(Cl)c2)cc1 (centres undefined),91%,66%,0%
COc1ccc(C=CC(=O)N2CCC(CN3CCC(c4c[nH]c5ccccc45)CC3)CC2)cc1OC,94%,4%,20%
CN(c1cc(NC(=O)c2cccs2)ccn1)C1CCN(Cc2ccccc2)CC1.O=C(O)C(F)(F)F,92%,87%,0%
COCCNCc1cccc(-c2ccccc2CN(C(=O)Nc2ccccc2)C2CCN(Cc3ccccc3)CC2)c1.O=C(O)C(F)(F)F,96%,51%,30%
O=C(CCc1ccc(Cl)cc1Cl)NC1CCC(CN2CCC(c3c[nH]c4ccccc34)CC2)CC1 (centres undefined),100% and 97%,–,44% and 33%
COC(=O)c1ccc(CC(C)NCC(O)c2cccc(I)c2)cc1 (centres undefined),87%,54%,15%
N#Cc1c(Cl)cccc1Oc1ccc(S(=O)(=O)NC2CCC(CN3CCC(c4c[nH]c5ccccc45)CC3)CC2)cc1 (centres undefined),85% and 100%,36% and 16%,31% and 29%
O=C(C=Cc1ccccc1C(F)(F)F)NC1CCC(CN2CCC(c3c[nH]c4ccccc34)CC2)CC1 (centres undefined),100%,90% and 47%,47% and 73%
O=[N+]([O-])c1ccc(Oc2c(Cl)cc(S(=O)(=O)NC3CCC(CN4CCC(c5c[nH]c6ccccc56)CC4)CC3)cc2Cl)c(Cl)c1 (centres undefined),100%,64%,30%
